Screens (PubChem)
LmPK inhibitor: blocks Leishmania mexicana pyruvate kinase activity; 290,000 compounds, 0.37% hits; purified LmPK, Kinase-Glo ATP luminescence, 1 h; AID 1721; Potency, µM (doses to about 57.5 µM), inactives show top-dose activity change, negative = inhibition, most hits filed as inhibitors; further: potency means the concentration at half of the fitted maximal effect; on the % scale 0 is the no-effect control and ±100 the full control effect
Target sequence (Q27686 whole entry, looked up): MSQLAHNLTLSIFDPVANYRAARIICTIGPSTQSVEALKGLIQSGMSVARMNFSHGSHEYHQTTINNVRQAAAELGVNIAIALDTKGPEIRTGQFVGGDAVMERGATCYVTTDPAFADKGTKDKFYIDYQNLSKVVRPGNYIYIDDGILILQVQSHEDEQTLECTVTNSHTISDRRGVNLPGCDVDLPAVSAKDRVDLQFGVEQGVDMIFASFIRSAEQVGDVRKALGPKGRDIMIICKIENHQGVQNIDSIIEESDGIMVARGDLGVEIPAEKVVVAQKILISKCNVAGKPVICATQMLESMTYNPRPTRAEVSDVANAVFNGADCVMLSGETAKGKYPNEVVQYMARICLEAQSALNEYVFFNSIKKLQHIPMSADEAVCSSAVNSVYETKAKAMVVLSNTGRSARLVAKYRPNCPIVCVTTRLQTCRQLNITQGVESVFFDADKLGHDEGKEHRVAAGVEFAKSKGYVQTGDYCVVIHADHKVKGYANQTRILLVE
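In 50 mM imidazole pH 7.2 with 7 mM MgCl2, LmPK (0.1 nM) turned over PEP (0.5 mM) and ADP (0.1 mM) for 1 h at room temperature. Luciferase read-out of ATP.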
Pf growth 96h: P. falciparum growth inhibition at 96 hour, primary screen for plastid delayed-death inhibitors | P. falciparum luciferase reporter growth, 96 h | Potency, µM (top dose mostly 28.7 µM), inactives show at the top dose activity change, negative = inhibition, actives largely listed as inhibitors | 320,000 compounds, 6.9% hits | AID 504834; further: potency means the concentration at half of the fitted maximal effect; on the % scale 0 is the no-effect control and ±100 the full control effect
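Luminescence readout: decreased luciferase signal marks inhibited growth of reporter-expressing P. falciparum in infected red cells (2% hematocrit, 0.05% parasitemia final), exposed to compound two generations (96 h, 37 C, 5% CO2).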
Shiga inhibitor: inhibitors of Shiga toxin in Vero cells. Vero cells, Shiga toxin protein synthesis inhibition reporter. inhibition, % at 38.7 µM. 290,000 compounds, 9.2% hits. AID 2315; in the data active means inhibition mostly above about 28%, no sharp cut-off; inactive means mostly below about 43%; further: 0% is about no effect
Pf growth 48h: inhibits P. falciparum growth in the first generation, 48 h | P. falciparum luciferase growth in erythrocytes, 48 h | Potency, µM (top dose mostly 28.7 µM), without a hit: top-dose activity change, negative = inhibition, actives largely listed as inhibitors | 310,000 compounds, 5.9% hits | AID 504832; further: potency means the concentration at half of the fitted maximal effect; on the % scale 0 is the no-effect control and ±100 the full control effect
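A one-generation exposure of luciferase-tagged malaria parasites in RPMI 1640/Albumax erythrocyte culture, 37 C and 5% CO2. Inhibition is inferred from decreased luminescence after adding detection reagent.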
Cycloheximide cs: affects cycloheximide protein synthesis inhibition readout, counter-screen; max response, %; 300,000 compounds, 12% hits; cell reporter, cycloheximide protein synthesis inhibition counterscreen; in the data active means max response mostly above about 13%, no sharp cut-off; inactive means mostly below about 14%; further: read at 38.3 µM for the half of the compounds with a filed dose; 0% is about no effect
Starred values were filed as active, the others as inactive; u = inconclusive; x = no result given; + = active, no number; [ ] = dose if it differs, or a comment. Most compounds without a hit are left out; they make up all but 22% or so of the library. Unless noted, the call rests on the fitted dose curve; in most records, active means well fitted inhibition curve with a large enough effect; inconclusive means small, poorly fitted or top-dose-only effect, or another doubt; inactive means no such curve, though single readings can be large or run the other way.

SMILES	LmPK inhibitor	Pf growth 96h	Shiga inhibitor	Pf growth 48h	Cycloheximide cs
CC(C)c1ccc(CN2CC(C(=O)Nc3ccccc3)CC2=O)cc1 (configuration not stated)	4%	-13%	-6	-19%	-2
CC(C)C[C@H]1CNC(=O)C(=O)N1C[C@H](C)NC(=O)Cc1ccccc1	-1%	-34%	-2	-29%	-2
Cc1ccc2c(c1)N(CCCC(=O)NCCCN1CCCC1=O)C(=O)CO2	4%	4%	-9	13%	3
Cc1ccc(/C=N/NC(=O)c2c[nH]c3ccccc23)o1	0%	u	72*	x	20*
COc1ccc(Cc2nnc(NC(=O)Nc3ccc(C)cc3)s2)cc1OC	6%	-2%	43*	-2%[0.00184 µM]	15*
COc1ccc2cc(S(=O)(=O)NCc3cccnc3)ccc2c1	-2%	-8%	36	24%	7
COc1ccc(Cc2nnc(NC(=O)C3CCCO3)s2)cc1 (configuration not stated)	1%	u	49	-13%	24*
NC(=O)c1ccsc1NC(=O)CCc1ccccc1	-4%	-11%	x	84%	44*
c1ccc(Cn2c(Sc3nnnn3-c3ccccc3)nnc2-c2ccccc2)cc1	2%	u	-14	1.9µM*	-1
N#C/C(=C(/O)CN1CCCC1)c1nc(-c2ccccc2)cs1	4%	250%	120*	149%	33*
CCN(CC)c1ccc(C(=O)Nn2cnc3ccccc3c2=O)cc1	-2%	-4%	76*	17%	35*
CC(=O)c1cccc(NC(=O)C2CCCC2)c1	1%	8%	-18	34%	2
COc1ccc(Cl)cc1NC(=O)CCN1C(=O)C2C3CCC(C3)C2C1=O (configuration not stated)	3%	-4%	-14	29%	-4
Cc1nnc(SCc2nc3ccccc3[nH]2)s1	-1%	163%	17	24%	-2
CSc1ncccc1C(=O)NCCc1ccc(S(N)(=O)=O)cc1	7%	12%	-2	20%	-2
CC(=O)Nc1ccc(N=Nc2ccc(O)cc2)cc1	-14%	134%	+	276%	35*
Cc1ccc(CNC(=O)c2nnn(CC(=O)Nc3cc(C)cc(C)c3)c2N)cc1	0%	2.1µM*	-4	36%	1
CCc1nc(SCC(=O)Nc2sc(C)c(C)c2C(=O)OC)c2ccccc2n1	2%	3%	-7	u	2
COc1ccc(N=NC2C(=O)N(c3ccccc3)N=C2C)cc1 (configuration not stated)	0%	2.6µM*	12	87%	13
COc1cccc(NC(=O)CSc2nnc(-c3ccoc3C)n2C)c1	-1%	u	-1	7%	-1
Cc1cc(C)c(S(=O)(=O)Nc2ccc(C(N)=O)cc2)c(C)c1	2%	-16%	-2	-3%	-4
Cn1c(NC(=O)/C=C/c2ccc(Cl)c(Cl)c2)cc(=O)n(C)c1=O	0%	-20%	2	-13%	10
CCOc1ccc(-c2c(=O)n(OCc3ccccc3Br)c3ccccc3[n+]2[O-])c(OCC)c1	4%	-6%	-22	u	-1
CCc1cc(C(=O)N2CCCC(CO)(Cc3ccc(F)cc3)C2)n(C)n1 (configuration not stated)	5%	u	2	-22%	2
O=C(NNS(=O)(=O)c1ccc(F)cc1)c1ccc(S(=O)(=O)N2CCCCC2)cc1	-4%	u	1	15%	-2
SMILES	LmPK inhibitor	Pf growth 96h	Shiga inhibitor	Pf growth 48h	Cycloheximide cs
COc1ccc(C(=O)NC(=O)NC2(C(Cl)(Cl)Cl)OCCO2)cc1	3%	169%	76*	170%	51*
c1ccc(CN2CCN(c3ncnc4c3[nH]c3ccccc34)CC2)cc1	7%	0%	-10	0.93µM*	5
O=C(NCCc1c[nH]c2ccccc12)C1CCC(=O)N(CCc2cccc(F)c2)C1 (configuration not stated)	0%	u	-22	61%	-2
COc1ccc2cc(-c3[nH]ncc3CN3CCCC3c3nonc3C)ccc2c1 (configuration not stated)	-6%	4.7µM*	51*	-22%	35*
COC(=O)Cn1c(C(=O)N2CCCC2)cc2c1C[C@H]1CN(C(=O)c3ccccc3)[C@@](Cc3ccc(F)cc3)(C(=O)OC)[C@@H]21	2%	8.3µM*	-10	5.2µM*	-2
C/C(=N\NC(=O)c1cccs1)C(C)(C)C	1%	55%	57*	102%	71*
O=C(CCC(=O)c1cccs1)NNC(=O)c1ccc(Cl)cc1	x	5%	x	-13%	x
C=CCOc1ccccc1CN1CCC(Oc2ccc(C(=O)N3CCCCC3)cc2)CC1	2%	10µM*	-2	37%	-3
CCC(OC(=O)CNS(=O)(=O)c1ccccc1)C(=O)c1ccccc1 (configuration not stated)	-4%	u	-10	u	-8
CN(CC(=O)Nc1ncn[nH]1)S(=O)(=O)c1cc(Cl)ccc1Cl	-3%	-2%	-6	10µM*	-5
Cc1cccc(C)c1OCC(=O)Nc1ncn[nH]1	-2%	2%	-14	4%	-3
CCOC(=O)c1c(C)[nH]c(C)c1S(=O)(=O)NCCCN1CCOCC1	5%	u	-4	12%	-2
CN(C(=O)c1ccc2c(c1)SC1=NS(=O)(=O)CCN12)C(c1ccccc1)c1ccccc1	3%	12µM*	-15	12µM*	11
COc1ccc(C(=O)Nc2ccc(N3CCCC3)cc2)cc1OC	u	u	51*	76%	34*
CCOC(=O)c1c(-c2ccc(F)cc2)csc1NC(=O)CCN1C(=O)c2ccccc2C1=O	3%	u	2	-5%	0
COc1ccc(/C=N/NC(=O)c2cccc([N+](=O)[O-])c2)cc1O	-3%	4%	102*	-14%	25*
CC(C)(C)NC(=O)C(c1ccc(O)cc1)N(C(=O)CCC(=O)Nc1nccs1)c1ccc(F)cc1 (configuration not stated)	4%	10µM*	-14	u	1
CC1(C2(O)CCCCC2)NCCc2ccccc21 (configuration not stated)	x	46%	x	7%	x
CC(=O)c1ccc(N2CCN(C(=O)CCS(=O)(=O)c3ccc4c(c3)NC(=O)CS4)CC2)cc1	-7%	u	55*	u	44*
Cc1cc(C(=O)NNS(=O)(=O)c2ccc(C(C)(C)C)cc2)nn1C(C)(C)C	5%	-92%	8	10µM*	-2
